DNA Pol III inh: qHTS Assay for Inhibitors of DNA Polymerase III Holoenzyme System | AID 603, 2007 | reconstituted DNA polymerase III holoenzyme replication, biochemical | 0.25% of 71,000 active | Potency, µM (top dose mostly 57.1 µM), without a hit: top-dose activity change, negative = inhibition; also: potency is read from the fitted curve at half-maximal effect; % is scaled to controls: 0 for no effect and ±100 for the full control effect
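Reconstituted *E. coli* holoenzyme (0.35 nM Pol III, 1 nM beta, 154 nM SSB, 2 nM primase) was preincubated with compound for 15 min at RT. Synthesis on 1.4 nM ssM13Gori ran 35 min, then was stopped with PicoGreen/EDTA and read as dsDNA fluorescence.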
BRCT PPI green: qHTS Assay for Inhibitors of BRCT-Phosphoprotein Interaction (Green Fluorophore) | 0.05% of 75,000 active | Potency, µM (doses to about 76.9 µM), inactives show at the highest dose activity change, negative = inhibition, most hits filed as inhibitors | AID 875, 2007 | Breast cancer type 1 susceptibility protein (Homo sapiens), P38398 | BRCA1 BRCT-phosphopeptide binding, green fluorescence polarization;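 also: potency is read from the fitted curve at half-maximal effect; plate controls were peptide without protein for full effect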
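Compounds were incubated for 12 min at room temperature with a complex of 100 nM fluorescein-tagged pBACH1 decapeptide and 250 nM His-tagged BRCT protein. Buffer was phosphate pH 7.3 with EDTA, DTT and Tween 20. Disruption of binding lowers the polarization signal.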
YjeE inh: qHTS Assay for Inhibitors of YjeE | tRNA threonylcarbamoyladenosine biosynthesis protein TsaE (Escherichia coli (strain … | purified YjeE enzyme, qHTS inhibition assay | Potency, µM | 0.05% of 71,000 active
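Fluorescence polarization of a BODIPY Texas Red–ADP probe (2 uM) bound to purified YjeE (10 uM) was read after 15 min room-temperature incubation with compounds. Loss of polarization marks inhibitors; ADP serves as titrated control.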
15-hLO inh: qHTS Assay for Inhibitors of 15-hLO (15-human lipoxygenase); Polyunsaturated fatty acid lipoxygenase ALOX15 (Homo sapiens), P16050; purified 15hLO-1, xylenol orange hydroperoxide absorbance; Potency, µM (series often up to 57.1 µM), for the others: top-dose activity change, negative = inhibition, hits mostly inhibitors; 1.4% of 74,000 active; AID 887, 2007; also: potency is read from the fitted curve at half-maximal effect; % is scaled to controls: 0 for no effect and ±100 for the full control effect; nearly all actives have a fitted effect of over 55% in size
Target sequence (P16050 whole entry, looked up): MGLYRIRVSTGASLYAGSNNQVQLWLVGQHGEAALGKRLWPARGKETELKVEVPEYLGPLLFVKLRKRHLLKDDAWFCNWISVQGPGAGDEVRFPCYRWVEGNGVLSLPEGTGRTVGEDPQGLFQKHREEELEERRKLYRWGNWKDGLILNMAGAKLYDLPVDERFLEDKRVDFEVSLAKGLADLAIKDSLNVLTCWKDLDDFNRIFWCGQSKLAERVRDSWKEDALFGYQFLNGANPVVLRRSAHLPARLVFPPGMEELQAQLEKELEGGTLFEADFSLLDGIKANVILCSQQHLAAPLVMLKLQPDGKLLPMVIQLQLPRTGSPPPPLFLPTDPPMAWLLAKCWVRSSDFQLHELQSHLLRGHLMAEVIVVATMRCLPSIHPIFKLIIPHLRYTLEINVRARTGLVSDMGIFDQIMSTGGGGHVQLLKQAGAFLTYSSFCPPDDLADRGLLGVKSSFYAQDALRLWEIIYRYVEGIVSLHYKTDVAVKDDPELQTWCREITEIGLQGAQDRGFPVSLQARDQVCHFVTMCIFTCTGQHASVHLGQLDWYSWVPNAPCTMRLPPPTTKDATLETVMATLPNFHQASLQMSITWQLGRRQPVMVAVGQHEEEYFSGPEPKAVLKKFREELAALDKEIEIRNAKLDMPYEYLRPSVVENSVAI
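40 nM 15hLO-1 + cpd, 15 min RT; start w/ 50 uM AA (final), 6 min RT; stop/detect w/ 200 uM XO + 300 uM Fe(II) in 50 mM H2SO4, 30 min; A573/A405. Buffer 25 mM Hepes pH 7.5, 0.01% Triton X-100. No-enzyme wells as negative control.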
BRCT PPI red: qHTS Assay for Inhibitors of BRCT-Phosphoprotein Interaction (Red Fluorophore). Breast cancer type 1 susceptibility protein (Homo sapiens), P38398. BRCT-phosphopeptide binding, red fluorescence polarization. Potency, µM (series often up to 76.9 µM), for inactives: at the top dose activity change, negative = inhibition, most hits filed as inhibitors. 0.03% of 75,000 active. AID 892, 2007; also: % is scaled to controls: 0 for no effect and ±100 for the full control effect
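Fluorescence polarization: 100 nM His-tagged BRCA1 BRCT with 100 nM TAMRA-labelled phospho-BACH1 decapeptide, phosphate buffer pH 7.3 with 150 mM NaCl, DTT, 0.01% Tween 20; 12 min RT. Binding inhibition seen as FP decrease.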
Hsp90 Hop PPI: qHTS Assay for Disrupters of an Hsp90 Co-Chaperone Interaction | Hsp90 C-terminal peptide / TPR2A (Hop) interaction, human | AlphaScreen TPR2A-His6 binding biotin-Hsp90 C-terminal peptide | Potency, µM (titrated, usually from 57 µM), inactives show at the top dose activity change, negative = inhibition | 0.44% of 71,000 active; active = well fitted curve in either direction with a large enough effect; inconclusive = small, poorly fitted or top-dose-only effect, or another doubt; also: potency is read from the fitted curve at half-maximal effect; % is scaled to controls: 0 for no effect and ±100 for the full control effect
Hsp90-TPR2A inh: Confirmation Concentration-Response Assay and Counterscreen for Disrupters of an Hsp90 Co-Chaperone Interaction | shares compounds with Hsp90 Hop PPI | AlphaScreen TPR2A-His6 / biotin-Hsp90 peptide binding | activity, negative = inhibition, % at 40 µM or 46 µM, hits read low | 100% of 45 active | AID 632, 2007;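 active = compound lowering the Hsp90 and TPR2A binding signal, whether or not the linker counterscreen also flagged it as an artifact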
The depositor's hits bear a star; i = inactive; ? = inconclusive; . = no result shown; + = active, no number; ! = a repeat was not active; [ ] = dose if it differs, or a comment. Compounds with a hit are over-represented: about 1.9% of the library has one in this group of screens. Unless noted, calls follow the shape of the dose curve; as a rule, active = well fitted curve in the direction sought with a large enough effect; inconclusive = small, poorly fitted or top-dose-only effect, or another doubt; inactive = no such curve, though single readings can be large; an effect the other way counts as inactive or inconclusive.

SMILES	DNA Pol III inh	BRCT PPI green	YjeE inh	15-hLO inh	BRCT PPI red	Hsp90 Hop PPI	others
NCCc1cc(O)c(O)cc1O	.	6%[3.08 µM]	.	?	-16%	.
C[C@@]12CC[C@H]3[C@@H](CCC4=C(O)C(=O)CC[C@]43C)[C@H]1CCC2=O	0%	-5%	i	-15%	-3%	-11%
CC[n+]1c(-c2ccccc2)c2cc(N)ccc2c2ccc(N)cc21	2µM*	?	79µM*	10µM*!	?	-18%
NC(=O)CI	-9%	-3%	i	32µM*	-2%	-2%
Cn1nc(Cc2ccccc2)nc2c(=O)n(C)c(=O)nc1-2	.	.	.	.	.	.	Hsp90-TPR2A inh=+
NC(=O)OCCSc1nnc(-c2cccc(C(N)=S)c2)o1	-3%	0%	i	6%	0%	0%
COc1ccc2[nH]cc(C3=CCNCC3)c2c1	1%	45%	i	-14%[25.6 µM]	1%	-10%
CCn1nc(-c2cccs2)nc2c(=O)n(C)c(=O)nc1-2	-4%	-2%	i	-16%	0%	1.6µM*	Hsp90-TPR2A inh=+
CN1CCC[C@@H]1c1cccnc1.O=C(O)c1ccccc1O.O=C([OH2+])c1ccccc1O.O=C([OH2+])c1ccccc1O.[Mn]	-6%[11.4 µM]	-1%[15.4 µM]	i	-2%[11.4 µM]	-1%[15.4 µM]	0%[11 µM]

Compound activity as filed in PubChem BioAssay.
